Key:
Settings in all cases: concentration: 1 μM, replicates: in singlicate; n = 1
[1] = test system: T1, YANK2
T1 construct: gene STK32B

[2] = test system: T2, YANK3
T2 construct: gene STK32C

[3] = test system: T3, YES
T3 construct: gene YES1

[4] = test system: T4, YSK1
T4 construct: gene STK25

[5] = test system: T5, YSK4
T5 construct: gene MAP3K19

[6] = test system: ZAK
[7] = test system: ZAP70
[8] = test system: T6, p38-alpha
T6 construct: gene MAPK14

[9] = test system: T7, p38-beta
T7 construct: gene MAPK11

[10] = test system: p38-delta
[11] = test system: T8, p38-gamma
T8 construct: gene MAPK12
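Further: KINOMEscan kinase panel screen.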

SMILES	%Inh [1]	%Inh [2]	%Inh [3]	%Inh [4]	%Inh [5]	%Inh [6]	%Inh [7]	%Inh [8]	%Inh [9]	%Inh [10]	%Inh [11]
Cc1ccc(NC(=O)Nc2ccccc2F)cc1-c1ccc(C(=O)Nc2ccncc2)cc1 [GSK1398477]	12%	16%	26%	3%	86%	60%	0%	36%	12%	36%	0%
Cc1ccc(NC(=O)Nc2ccccc2)cc1-c1ccc(C(=O)Nc2ccncc2)cc1 [GSK1398471]	5%	0%	12%	21%	94.6%	53%	0%	0%	0%	19%	12%
COc1cccc(NC(=O)Nc2ccc(C)c(-c3ccc(C(=O)Nc4ccncc4)cc3)c2)c1 [GSK1398474]	0%	10%	12%	4%	24%	50%	0%	6%	0%	28%	27%
COc1cccc(C2=C(Nc3cc(Cl)c(O)c(Cl)c3)C(=O)NC2=O)c1 [SB-390767]	0%	4%	19%	0%	30%	0%	0%	0%	0%	39%	0%
COc1ccc(Nc2nccc(-c3ccc(NC(=O)c4cc5cc(F)ccc5[nH]4)cc3)n2)cc1 [GSK1229496]	0%	0%	0%	0%	8%	6%	0%	4%	0%	43%	1%
O=C1NC(=O)C(c2ccc(Cl)cc2)=C1Nc1cccc(Cl)c1 [SB-317651]	0%	0%	0%	0%	0%	16%	5%	13%	0%	5%	11%
Cc1ccccc1Cn1ccn2c(=O)cc(N3CCOCC3)nc12 [GSK2269905]	0%	7%	19%	16%	28%	0%	0%	0%	0%	7%	0%
CCn1c(-c2c(N)noc2C)nc2cnccc21 [SB-737856]	0%	17%	19%	58%	44%	30%	0%	0%	0%	16%	0%
CCCCc1nn2ncccc2c1-c1ccnc(NC2CC2)n1 [GW684374]	3%	0%	0%	25%	18%	24%	0%	61%	0%	40%	0%

— article PMC5540273 (PLoS ONE, 2017)
